Compound activity deposited in PubChem BioAssay by National Center for Advancing Translational Sciences (NCATS).
Hits are enriched below; roughly 2.4% of the tested compounds scored in any of these assays.
D2 antag – HTS Assay for Allosteric Antagonists of the Human D2 Dopamine Receptor: Primary Screen for Antagonists; AID 485344, 2010; 2% of 340,000 active; HEK293 TREx D2 cells, calcium flux, dopamine EC80; inhibition, % at 10 µM; D(2) dopamine receptor (Homo sapiens), P14416; in the data active means inhibition above about 30%; inactive means below that, where a call was filed
Target sequence (P14416 whole entry, looked up): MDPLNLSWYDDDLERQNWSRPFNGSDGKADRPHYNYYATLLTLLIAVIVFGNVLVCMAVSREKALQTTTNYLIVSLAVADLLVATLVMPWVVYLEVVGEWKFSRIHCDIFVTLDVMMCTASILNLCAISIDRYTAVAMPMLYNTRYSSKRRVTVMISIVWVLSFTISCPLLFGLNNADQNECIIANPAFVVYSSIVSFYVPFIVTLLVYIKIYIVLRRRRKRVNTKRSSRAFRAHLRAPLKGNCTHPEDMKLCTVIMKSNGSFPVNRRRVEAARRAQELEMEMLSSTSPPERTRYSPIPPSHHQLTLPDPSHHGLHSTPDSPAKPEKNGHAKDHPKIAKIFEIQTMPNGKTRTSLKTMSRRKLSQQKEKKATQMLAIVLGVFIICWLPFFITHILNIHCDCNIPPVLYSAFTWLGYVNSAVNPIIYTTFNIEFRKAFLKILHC
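Antagonism is scored as inhibition of an EC80 dopamine-evoked calcium signal in a force-coupled, tetracycline-inducible HEK293 T-REx D2 line, with compound present 180 s before agonist.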
D2 ag-1 – Beta-Arrestin HTS for Positive Allosteric Modulators of the Human D2 Dopamine Receptor: Agonists | 0.084% of 360,000 active | D(2) dopamine receptor (Homo sapiens), P14416 | activation, % (no concentration beside the values) | DiscoveRx PathHunter D2 beta-arrestin, luminescence, 90 min; 100% = 57 uM dopamine signal; in the data active means activation above about 40%; inconclusive means between about 15% and that limit
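Agonist mode: compounds alone added to overnight-plated D2 PathHunter cells for 90 min at 37 C, with 57 uM final dopamine (EC100) defining full response. Beta-arrestin recruitment detected by chemiluminescent reagent, read after 1 h at ambient temperature.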
D2 PAM-1 – Beta-Arrestin HTS for Positive Allosteric Modulators of the Human D2 Dopamine Receptor: Potentiators; D(2) dopamine receptor (Homo sapiens), P14416; DiscoveRx D2 beta-arrestin cells, luminescence, 90 min; 100% = 57 uM dopamine signal; potentiation, % (no concentration beside the values); 0.23% of 360,000 active; AID 624464, 2012; in the data active means potentiation above about 50%; inconclusive means mostly about 30% to 49%
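D2 cells co-treated with compound plus 50 nM dopamine (EC20) for 90 min at 37 deg C to detect potentiation. Beta-arrestin recruitment was read as enzyme-fragment luminescence after 1 h at ambient temperature. Full response was set by 57 uM dopamine.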
D2 ag-2 – HTS Assay for Allosteric Agonists of the Human D2 Dopamine Receptor: Primary Screen for Agonists | 0.53% of 340,000 active | D(2) dopamine receptor (Homo sapiens), P14416 | activation, % at 2 µM | HEK293 T-REx D2 cells, calcium flux agonist mode;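 active means activation over 3 SD above normal in the single-dose calcium agonist read, cut at about 30% in these data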
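Tetracycline-induced HEK293 Trex cells with D2 receptor force-coupled to calcium signaling, plated overnight at 30 C and loaded with no-wash calcium dye. Calcium flux read kinetically for 180 s after compound addition; responses flag agonists.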
D2 PAM-2 – HTS Assay for Positive Allosteric Modulators of the Human D2 Dopamine Receptor: Primary Screen for Potentiators | D(2) dopamine receptor (Homo sapiens), P14416 | HEK293 T-REx D2, calcium flux, EC20 dopamine potentiation | potentiation, % at 10 µM | 0.34% of 340,000 active;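 active means potentiation over 3 SD above the plate norm, cut at about 30% in these data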
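Calcium flux readout, no-wash dye, 1 read/s. Inducible HEK293 Trex D2 line, overnight 30 C. Compound alone 180 s (agonist flags), then EC20 dopamine, another 180 s to score potentiation.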
Of the large screens only hits and unclear results are named; the others gave an inactive call; ! = not active in a repeat.

Cc1nn(-c2ccccc2)c2c1C1(C(=O)N(C(C)C)c3ccccc31)C(C#N)=C(N)O2 (stereo unspecified)	D2 PAM-1 60.3
CCc1ccccc1-n1c(-c2ccncc2)n[nH]c1=S	D2 antag 69.6
COc1ccc(-n2c(SCC(=O)Nc3ccccc3)nc(O)cc2=O)cc1	none
COc1ccc(CC(=O)Nc2ccc(-c3nc4ccccc4s3)cc2Cl)cc1OC	none (no result: D2 antag, D2 ag-1, D2 PAM-1)
CN1CCN(C(c2ccccc2)c2ccc(Cl)cc2)CC1 (stereo unspecified)	none (no result: D2 antag, D2 ag-2, D2 PAM-2)
CCOc1ccc(C(=O)Nc2ccccc2OCc2cc(=O)n3ccccc3n2)cc1	none (no result: D2 antag, D2 ag-1, D2 PAM-1)
CCN(c1ccccc1C)S(=O)(=O)c1cc2c3c(c1)CCC(=O)N3CCC2	D2 PAM-2 41
CN(CC(=O)NNC(=O)CNC(=O)c1ccccc1F)S(=O)(=O)c1ccc(Cl)cc1	none
COc1ccc(-n2nc(C(=O)NCCc3ccc(OC)c(OC)c3)c3c4ccccc4n(C)c3c2=O)cc1	none (no result: D2 antag, D2 ag-1, D2 PAM-1)
COc1ccccc1C1CCN(Cc2ccccc2Cl)CC1	D2 antag 91.9
COc1ccc(Nc2ncc3c(n2)CC(c2ccc(C)cc2)CC3=O)cc1 (stereo unspecified)	D2 antag 36
CCOc1ccc2ccccc2c1/C=N\NC(=O)c1ccc([N+](=O)[O-])cc1	D2 antag 39
O=C(CSc1n[nH]c(=O)n1-c1ccccc1)N1CCOCC1	none
O=C(Nc1cc2c(cc1C(=O)c1ccc(Br)cc1)OCCO2)c1ccc(Cl)cc1	none (no result: D2 antag, D2 ag-1, D2 PAM-1)
COCCOC(=O)c1c(C)oc2ccc(OCc3ccccc3)cc12	D2 antag 64
C=C(C)Cn1c(SCC(=O)O)nnc1-c1ccccc1	none
CC(C)=C1C2CCC1C(C(=O)NCCc1ccccc1)C2C(=O)O (stereo unspecified)	D2 ag-2 39
Cc1ccccc1-n1c(-c2ccncc2)n[nH]c1=S	none
Cc1cccc2c1N(CCOc1ccccc1Cl)C(=O)C2=O	D2 antag 30.4
CCc1ccccc1OCC(=O)Nc1cc(S(=O)(=O)N2CCOCC2)ccc1N1CCCCC1	none
CCN1CCN(C2=CC3=CC(=C(C#N)C#N)CCC3CC2)CC1 (stereo unspecified)	D2 antag 79.4, D2 ag-2 141.8
S=c1nc(-c2ccccc2)n(CCCn2ccnc2)c2c1CCCC2	D2 antag 39
Cc1cn(CC(=O)NCCc2c[nH]c3ccccc23)c(=O)[nH]c1=O	none (no result: D2 antag, D2 ag-2, D2 PAM-2)
Cc1c(Cl)cccc1NC(=O)COC(=O)Cn1cnc2c1c(=O)n(C)c(=O)n2C	none
Cc1ccc(C(=S)N2CCN(Cc3ccccc3)CC2)s1	D2 antag 50
Cc1nc2c3ccccc3nc(NNC(=O)CCC(=O)N3CCN(c4ccccc4)CC3)n2n1	D2 ag-2 30.9!
Cc1ccc(Cl)cc1NC(=S)N(CCCN1CCN(C)CC1)Cc1ccco1	D2 antag 71
CCCNC(=O)c1cc(C2CCCCN2C(=O)c2cc(C(C)(C)C)nn2C)on1 (stereo unspecified)	none (no result: D2 antag, D2 ag-2, D2 PAM-2)
O=C(NNC1CCN(Cc2ccccc2)CC1)c1ccccc1	none (no result: D2 antag, D2 ag-2, D2 PAM-2)
COc1ccc([N+](=O)[O-])cc1NC(=O)Nc1ccccc1	D2 antag 37.0
O=C(O)CC(NC(=O)Cc1ccc(Cl)cc1)c1ccco1 (stereo unspecified)	D2 PAM-2 39
CCOc1ccc(C(CC(=O)O)NC(=O)C(CC)c2ccccc2)cc1 (stereo unspecified)	D2 antag 35
O=C(CCCn1c(=O)[nH]c2ccccc2c1=O)NC1CCCCCC1	none
CC(C)OC(=O)CSc1nnc2c3ccccc3n(C)c2n1	D2 antag 37.2
COc1ccc(C(=O)/C=C2\Sc3ccccc3N2C)cc1	D2 antag 41
O=C(COC(=O)CCN1C(=O)C2CC=CCC2C1=O)NCCc1ccc(F)cc1 (stereo unspecified)	D2 antag 37.1
Cc1cccc(NC(=O)[C@@H]2CCCN2C2=NS(=O)(=O)c3ccccc32)c1C	none
Cn1ccnc1SCC(=O)Nc1ccc(Cl)cn1	D2 antag 31
Cc1ccc(NC(=O)Cn2nc(-c3ccccc3)nc(Cc3ccc(Cl)cc3)c2=O)cc1	none (no result: D2 antag, D2 ag-1, D2 PAM-1)
COc1ccc(OC)c(NC2=C(c3ccccc3)C(=O)c3ccccc32)c1	none (no result: D2 antag, D2 ag-1, D2 PAM-1)
CCc1cc2c(N[C@@H](Cc3c[nH]c4ccccc34)C(=O)O)ncnc2s1	none
COc1cc(CN2CCN(c3cccc(C)c3C)CC2)cc(OC)c1O	D2 antag 41.6
COc1ccc(C(CNC(=O)c2cccc(S(=O)(=O)Nc3ccccc3OC)c2)N2CCCC2)cc1 (stereo unspecified)	none
O=C(Cn1c(NCCO)nc2ccccc21)c1ccc([N+](=O)[O-])cc1	D2 antag 30
Cc1cc(Cl)c2oc(C(=O)N(C)C3CCOC3)c(C)c2c1 (stereo unspecified)	D2 PAM-2 88
CCCCCCCC(=O)N/N=C(\C)c1ccc(N)cc1	none (no result: D2 ag-1, D2 PAM-1)
CSc1cccc(NC(=O)C2CCCN(S(=O)(=O)c3cnc[nH]3)C2)c1 (stereo unspecified)	D2 antag 30.6
COc1cc(NC(=O)c2noc(C)c2[N+](=O)[O-])c(OC)cc1Cl	D2 ag-1 45
COc1ccc(OC)c(NC(=O)CN2CCC(NC(=O)c3ccccc3C)CC2)c1	none
CCCC(=O)Nc1ccc(OCC(=O)OC)cc1	none
COc1ccccc1NC(=O)Nc1nc(C(C)(C)C)cs1	D2 antag 35
CN(C)c1nc(SCC(=O)Nc2ccccc2)nc(N2CCOCC2)n1	D2 antag 31
CCn1c(=O)c(C(=O)NNC(=O)c2ccccc2Cl)c(O)c2ccccc21	none (no result: D2 PAM-2)
CCC(C)c1ccc(NC(=S)NC2CCN(Cc3ccccc3)CC2)cc1 (stereo unspecified)	none (no result: D2 antag, D2 ag-2)
Cc1nn(CCC(=O)NC(C)C)c(=O)c2nn(-c3ccccc3)c(C)c12	none (no result: D2 antag, D2 ag-1, D2 PAM-1)
Cc1ccc(C(=O)NNC(=O)c2ccc(S(=O)(=O)N(C)c3ccccc3)cc2)cc1	none
CC(C(=O)Nc1cc(C(F)(F)F)ccc1Cl)n1nnc2sc3c(c2c1=O)CCCC3 (stereo unspecified)	none (no result: D2 antag, D2 ag-1, D2 PAM-1)
N/C(=N\OC(=O)c1ccc2ccccc2c1)c1ccccc1Cl	D2 ag-1 inconclusive, D2 PAM-1 inconclusive
Cc1nc(NC(=O)c2cc(-n3cnnc3)ccc2Cl)ccc1Br	D2 antag 30
C[C@H](CO)N1C[C@H](C)[C@@H](CN(C)C(=O)Nc2ccc3c(c2)OCO3)Oc2ccc(NS(=O)(=O)c3ccc(F)cc3)cc2C1=O	none (no result: D2 antag, D2 PAM-1, D2 ag-2, D2 PAM-2)
